This is an account of results in PubChem BioAssay.

Each structure is given as a SMILES string. Inconclusive results are not listed. Activity calls are given as the source filed them.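 How the source made its calls, unless noted: active means inhibition above 50%, about 3 SD of the validation set; inactive means the rest.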

Test [1] in a line: yeast TOR pathway RPL19A-GFP modulators, primary screen, cell-based, S. cerevisiae, multiplex flow cytometry (AID 1862; in the data active means percent of DMSO control GFP below about 86%;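 further: lower values mimic rapamycin by blocking the RPL19A rise seen in DMSO cells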). To be noted: S. cerevisiae RPL19A-GFP strain, flow cytometry fluorescence, 3 h; at 10 µM; stronger effect = lower value. A general note: Flow cytometry measures light scatter and fluorescence of single cells or particles in a stream.
Test [2] can be described thus: modulators of MEP2-GFP levels in yeast, primary screen, S. cerevisiae, multiplex flow cytometry (AID 1867;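 active means GFP response, as percent of the DMSO control, above the screen-wide mean plus 3 SD, about 139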;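 further: median GFP channel fluorescence of barcode-gated MEP2-GFP cells measured by flow cytometry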). As to conditions: S. cerevisiae MEP2-GFP strain, 3 h, at 10 µM, stronger effect = higher value, 100% means same as DMSO wells.
A short description of test [3]: modulators of CIT2-GFP expression in yeast, primary screen, S. cerevisiae, GFP fusion, multiplex flow cytometry (AID 1870;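 active means percent response above a set limit, the screen-wide mean plus 3 SD, cut at about 130% in these data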;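 further: barcoded CIT2-GFP strain pooled with four other GFP strains with rapamycin as positive control; median GFP fluorescence per well over plate mean of DMSO wells so 100% = DMSO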). To be noted: 3 h, at 10 µM, stronger effect = higher value.
A short description of test [4]: modulators of LAP4-GFP expression in yeast, primary screen, S. cerevisiae, multiplex flow cytometry (AID 1873;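 active means GFP signal, as percent of the solvent control, above the screen mean plus 3 SD, about 149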). As to conditions: 3 h, at 10 µM, stronger effect = higher value.
Test [5] in a line: modulators of AGP1-GFP expression in yeast TOR pathway, primary screen, cell-based, multiplex flow cytometry, S. cerevisiae (AID 1887;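 active means GFP signal above the screen-wide mean plus 3 SD, that is over about 124.5% of the solvent control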;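 further: AGP1-GFP fusion strain of S. cerevisiae within a five-strain barcoded multiplex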). As to conditions: 3 h, at 10 µM, stronger effect = higher value.
A short description of test [6]: inhibitors of CD8+ T cell-vesicle binding, pilot screen, LFA-1/ICAM-1 modulator project, MLPCN validation set, flow cytometry (AID 2523;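 active means response below a set limit, under 55% cells CD8-positive and vesicle-bound, and CD8 cells' 90th-percentile brightness under 279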;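 on vesicle binding response: mean PE anti-B7-1 fluorescence of CD8+ cells relative to row control; 100% = QL9-loaded vesicles with DMSO vehicle in the same plate row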). To be noted: 2C mouse CD8+ T cells, at 7 µM, stronger effect = lower value; double positive events: measured here: CD8+/vesicle+ event percentage.
The target of test [7] is Integrin beta-1 (Homo sapiens) + Integrin alpha-4 (Homo sapiens) (UniProt P13612+P05556). Description: inhibition of HUTS-21 binding to VLA-4, pilot screen, VLA-4 allosteric modulator project, U937 cells, HUTS-21 mAb, flow cytometry, validation set (AID 2674).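 Further: antibody binding induced by the VLA-4 ligand LDV present at three times its Kd; 0% = LDV ligand with antibody and no compound and 100% = antibody without LDV.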 To be noted: HUTS-21 LIBS mAb binding, at 6.7 µM, stronger effect = higher value, binding induced by LDV ligand.
Integrin beta-1 (Homo sapiens) + Integrin alpha-4 (Homo sapiens), sequence (P05556 whole entry, looked up): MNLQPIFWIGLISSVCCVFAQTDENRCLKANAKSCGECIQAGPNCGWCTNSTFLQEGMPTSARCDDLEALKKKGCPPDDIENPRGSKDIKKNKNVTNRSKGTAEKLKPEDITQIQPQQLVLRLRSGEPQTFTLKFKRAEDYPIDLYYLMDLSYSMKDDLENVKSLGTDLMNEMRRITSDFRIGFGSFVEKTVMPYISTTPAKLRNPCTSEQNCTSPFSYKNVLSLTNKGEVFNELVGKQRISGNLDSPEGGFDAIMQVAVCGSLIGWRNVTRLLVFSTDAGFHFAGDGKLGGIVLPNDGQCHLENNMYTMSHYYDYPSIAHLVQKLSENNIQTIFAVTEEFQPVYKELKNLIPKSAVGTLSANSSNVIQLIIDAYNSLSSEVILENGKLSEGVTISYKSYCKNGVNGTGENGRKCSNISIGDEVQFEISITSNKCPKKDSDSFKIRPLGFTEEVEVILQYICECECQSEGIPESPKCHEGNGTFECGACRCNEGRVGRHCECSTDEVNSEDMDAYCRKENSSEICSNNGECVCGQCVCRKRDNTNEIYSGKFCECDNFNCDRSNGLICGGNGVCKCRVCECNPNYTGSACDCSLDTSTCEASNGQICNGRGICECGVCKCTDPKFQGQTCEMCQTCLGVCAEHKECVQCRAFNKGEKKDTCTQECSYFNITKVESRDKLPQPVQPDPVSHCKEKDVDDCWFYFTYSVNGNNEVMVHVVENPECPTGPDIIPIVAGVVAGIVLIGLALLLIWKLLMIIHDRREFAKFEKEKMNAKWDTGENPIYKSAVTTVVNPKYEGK
Integrin beta-1 (Homo sapiens) + Integrin alpha-4 (Homo sapiens), sequence (P13612 whole entry, looked up): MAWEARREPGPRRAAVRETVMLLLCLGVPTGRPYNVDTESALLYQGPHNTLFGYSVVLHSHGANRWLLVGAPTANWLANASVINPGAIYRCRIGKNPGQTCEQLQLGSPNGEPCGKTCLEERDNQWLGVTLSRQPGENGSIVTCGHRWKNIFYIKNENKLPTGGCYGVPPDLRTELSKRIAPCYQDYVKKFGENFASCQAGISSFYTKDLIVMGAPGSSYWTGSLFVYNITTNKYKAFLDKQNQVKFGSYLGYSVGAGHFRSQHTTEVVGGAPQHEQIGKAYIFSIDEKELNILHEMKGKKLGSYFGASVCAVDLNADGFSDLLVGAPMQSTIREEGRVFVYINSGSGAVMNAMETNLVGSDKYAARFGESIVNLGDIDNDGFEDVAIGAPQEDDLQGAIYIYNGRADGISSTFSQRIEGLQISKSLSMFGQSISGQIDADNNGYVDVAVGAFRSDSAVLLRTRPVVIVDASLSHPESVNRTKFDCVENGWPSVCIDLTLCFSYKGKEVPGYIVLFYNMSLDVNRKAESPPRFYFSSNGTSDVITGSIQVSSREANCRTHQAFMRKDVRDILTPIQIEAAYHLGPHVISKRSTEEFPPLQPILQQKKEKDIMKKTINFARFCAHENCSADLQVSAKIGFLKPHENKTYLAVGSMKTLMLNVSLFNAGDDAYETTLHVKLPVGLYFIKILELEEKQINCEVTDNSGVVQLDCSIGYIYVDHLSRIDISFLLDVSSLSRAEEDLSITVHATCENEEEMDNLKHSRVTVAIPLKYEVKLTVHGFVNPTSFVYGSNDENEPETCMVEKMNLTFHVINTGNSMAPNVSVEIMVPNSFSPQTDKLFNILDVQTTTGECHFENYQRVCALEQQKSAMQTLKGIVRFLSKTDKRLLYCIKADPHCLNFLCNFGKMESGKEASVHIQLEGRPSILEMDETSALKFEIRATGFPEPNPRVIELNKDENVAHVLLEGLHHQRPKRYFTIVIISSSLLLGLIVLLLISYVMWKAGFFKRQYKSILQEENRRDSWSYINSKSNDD
The nature of test [8]: superoxide lowering in aged yeast cells, pilot screen, validation compound set (AID 2706;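 active means superoxide response below 65% of plate, a cut near 3 SD across the whole screen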;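 further: yeast exposed to compound for one week at 30 degrees C before staining; 100% = mean of all compound wells on the same plate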). As to conditions: S. cerevisiae aging, superoxide DHE fluorescence; at 10 µM; stronger effect = lower value.
Test [9] addresses Beta-adrenergic receptor kinase 1 (Homo sapiens) (UniProt P25098). Description: GRK2 binders displacing RNA aptamer, biochemical, validation, human GRK2, bead flow cytometry (AID 488806;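 active means aptamer binding inhibition above 30%, about 3 SD of noise from non-fluorescent compounds; inactive means inhibition at or below 30%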). To be noted: bead-bound GRK2, FAM-aptamer displacement, at 10 µM, stronger effect = higher value.
Test [10] addresses Beta-2 adrenergic receptor (Homo sapiens) (UniProt P07550). The test is described as follows: beta2AR agonists driving receptor internalization, pilot screen, cell-based, FAP fluorogen, flow cytometry, validation set (AID 504459;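 active means percent response above 42, roughly 3 SD of non-fluorescent test compounds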;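 further: agonist-driven loss of surface beta2AR via internalization measured by FAP dye flow cytometry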). To be noted: Am2.2-beta2AR cells, FAP surface receptor flow cytometry; at 10 µM; stronger effect = higher value.
The target of test [11] is AP-2 complex subunit beta (Homo sapiens) (UniProt P63010). The test is described as follows: inhibitors of arrestin peptide binding to AP2, pilot screen, biochemical, validation set, GST-AP2 beads, flow cytometry (AID 504541;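 active means inhibition above 54%, about 3 SD of non-fluorescent compounds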;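 further: AP2 carries R879A mutation and is captured from E. coli lysate; bead-bound FITC arrestin peptide fluorescence measuring arrestin peptide binding to AP2; 0% = DMSO wells and 100% = excess unlabeled arrestin peptide control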). As to conditions: FITC arrestin peptide, at 10 µM, stronger effect = higher value, AP2 beta2 appendage fragment, R879A mutant.
AP-2 complex subunit beta (Homo sapiens), sequence (P63010 whole entry, looked up, the tested form may be a part, one chain of several): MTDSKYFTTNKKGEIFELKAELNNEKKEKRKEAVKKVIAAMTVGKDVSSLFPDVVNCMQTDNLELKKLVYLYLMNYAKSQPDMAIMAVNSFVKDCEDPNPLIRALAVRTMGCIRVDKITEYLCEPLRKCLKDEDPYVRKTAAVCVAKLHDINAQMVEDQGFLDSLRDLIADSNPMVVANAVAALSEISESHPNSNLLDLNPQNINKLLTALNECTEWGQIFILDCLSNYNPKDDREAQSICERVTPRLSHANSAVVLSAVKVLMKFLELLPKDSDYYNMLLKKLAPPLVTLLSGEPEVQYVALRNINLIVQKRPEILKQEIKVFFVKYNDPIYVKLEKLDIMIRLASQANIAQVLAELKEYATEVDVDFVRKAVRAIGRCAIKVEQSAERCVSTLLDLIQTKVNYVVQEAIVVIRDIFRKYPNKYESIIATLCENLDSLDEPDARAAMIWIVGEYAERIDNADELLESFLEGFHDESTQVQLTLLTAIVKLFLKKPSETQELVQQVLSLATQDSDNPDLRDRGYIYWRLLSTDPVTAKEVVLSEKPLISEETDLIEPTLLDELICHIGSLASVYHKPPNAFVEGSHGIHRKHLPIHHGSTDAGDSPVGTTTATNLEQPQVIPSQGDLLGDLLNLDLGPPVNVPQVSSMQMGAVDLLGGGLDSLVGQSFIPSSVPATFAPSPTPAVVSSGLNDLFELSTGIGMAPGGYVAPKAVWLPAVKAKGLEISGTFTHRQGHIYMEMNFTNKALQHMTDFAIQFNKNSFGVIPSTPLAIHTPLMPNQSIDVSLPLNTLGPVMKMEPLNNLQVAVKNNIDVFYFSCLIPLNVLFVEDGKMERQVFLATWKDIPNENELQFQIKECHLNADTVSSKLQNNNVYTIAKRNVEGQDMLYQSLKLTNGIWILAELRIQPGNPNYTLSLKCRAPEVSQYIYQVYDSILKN
Test [12] in a line: yeast V-ATPase proton transport modulators, S. cerevisiae, pHLuorin, HTS validation (AID 504600; in the data active means response above about 15%;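 further: plate controls were DMSO for no effect and reference compound for full effect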). To be noted: S. cerevisiae pHLuorin cytosolic pH, at 10 µM, stronger effect = higher value.
In test [13] the test system is anti-desmoglein-3 scFv antibody binding to human DSG3. Description: inhibitors of anti-DSG3 scFv binding to DSG3, pilot screen, biochemical, validation compound set, bead-based, flow cytometry (AID 588368;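 active means binding below the plate cutoff, the plate median minus 3 SD, with a reading above zero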;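 further: signal is the median channel fluorescence of bead-bound GFP antibody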). As to conditions: Protein G beads, DSG3-Fc, scFv-GFP binding, at 10 µM, stronger effect = lower value.
A short description of test [14]: inhibitors of fungal efflux pumps CDR1, CDR2, MDR1, pilot screen, validation compound set, multiplex, phenotypic (AID 588506;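 active means efflux inhibition above 0.42, the validation set average plus 4 SD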;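 further: Nile Red retained in cells so higher fluorescence means more efflux inhibition; 0 = negative control wells and 1 = enniatin B 25 µM full block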). To be noted: S. cerevisiae pump-expressing triplex, Nile Red efflux flow cytometry; at 10 µM; stronger effect = higher value; the pumps come from Candida albicans.
Test [15] has as its target ATP-binding cassette sub-family B member 6 (Homo sapiens) (UniProt Q9NP58). The test is described as follows: ABCB6 transporter inhibitors, pilot screen, K562-ABCB6 cells, flow cytometry, validation set (AID 588550;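 active means inhibition above the screen-wide mean plus 3 SD, about 51%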;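 further: 0% = DMSO wells and 100% = benzethonium chloride 70 µM positive control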). To be noted: K562-ABCB6 porphyrin accumulation, 1 h, at 10 µM, stronger effect = higher value.
The nature of test [16]: promoters of myeloid differentiation in arrested cells, primary screen, cell-based, GFP/MAC1 double positive, flow cytometry, validation set (AID 588685;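 active means differentiation response of at least 50%, scaled between solvent and reference control, from cells with both markers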;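 further: compound exposure lasts four days before antibody staining and flow analysis; 0% = DMSO wells and 100% = 5 µM fulvestrant positive control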). As to conditions: ER-HoxA9 marrow cells, stronger effect = higher value, normalized: vehicle 0, fulvestrant 100.

Beta-adrenergic receptor kinase 1 (Homo sapiens), sequence (P25098 whole entry, looked up): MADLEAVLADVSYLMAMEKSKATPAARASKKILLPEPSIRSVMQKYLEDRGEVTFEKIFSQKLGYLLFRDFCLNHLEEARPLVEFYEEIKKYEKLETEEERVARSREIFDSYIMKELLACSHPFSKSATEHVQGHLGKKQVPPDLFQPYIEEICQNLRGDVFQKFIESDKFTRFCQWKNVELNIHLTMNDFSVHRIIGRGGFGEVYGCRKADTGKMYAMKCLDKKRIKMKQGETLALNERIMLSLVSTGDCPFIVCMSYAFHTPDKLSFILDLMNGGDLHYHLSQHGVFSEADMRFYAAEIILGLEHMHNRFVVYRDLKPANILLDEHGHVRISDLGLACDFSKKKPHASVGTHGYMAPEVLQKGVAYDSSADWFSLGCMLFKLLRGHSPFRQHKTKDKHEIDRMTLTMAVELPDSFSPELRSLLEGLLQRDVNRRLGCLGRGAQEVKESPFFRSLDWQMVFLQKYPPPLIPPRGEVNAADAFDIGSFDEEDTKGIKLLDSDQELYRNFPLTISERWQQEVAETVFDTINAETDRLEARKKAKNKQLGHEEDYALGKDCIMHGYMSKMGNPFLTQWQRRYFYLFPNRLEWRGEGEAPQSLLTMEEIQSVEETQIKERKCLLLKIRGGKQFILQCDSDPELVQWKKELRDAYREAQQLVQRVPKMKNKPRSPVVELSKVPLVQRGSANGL
Beta-2 adrenergic receptor (Homo sapiens), sequence (P07550 whole entry, looked up): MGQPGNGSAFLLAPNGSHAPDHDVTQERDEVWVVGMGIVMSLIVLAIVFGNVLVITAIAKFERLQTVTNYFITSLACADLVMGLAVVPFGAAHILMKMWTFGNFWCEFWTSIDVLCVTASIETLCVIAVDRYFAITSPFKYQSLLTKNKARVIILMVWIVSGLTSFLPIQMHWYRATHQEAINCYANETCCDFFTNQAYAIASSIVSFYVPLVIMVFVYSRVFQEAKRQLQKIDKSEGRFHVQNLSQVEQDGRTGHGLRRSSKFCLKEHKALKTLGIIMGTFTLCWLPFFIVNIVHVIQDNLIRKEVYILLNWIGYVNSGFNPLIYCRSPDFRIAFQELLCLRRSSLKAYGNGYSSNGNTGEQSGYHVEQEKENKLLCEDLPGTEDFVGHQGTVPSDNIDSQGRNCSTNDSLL
ATP-binding cassette sub-family B member 6 (Homo sapiens), sequence (Q9NP58 whole entry, looked up): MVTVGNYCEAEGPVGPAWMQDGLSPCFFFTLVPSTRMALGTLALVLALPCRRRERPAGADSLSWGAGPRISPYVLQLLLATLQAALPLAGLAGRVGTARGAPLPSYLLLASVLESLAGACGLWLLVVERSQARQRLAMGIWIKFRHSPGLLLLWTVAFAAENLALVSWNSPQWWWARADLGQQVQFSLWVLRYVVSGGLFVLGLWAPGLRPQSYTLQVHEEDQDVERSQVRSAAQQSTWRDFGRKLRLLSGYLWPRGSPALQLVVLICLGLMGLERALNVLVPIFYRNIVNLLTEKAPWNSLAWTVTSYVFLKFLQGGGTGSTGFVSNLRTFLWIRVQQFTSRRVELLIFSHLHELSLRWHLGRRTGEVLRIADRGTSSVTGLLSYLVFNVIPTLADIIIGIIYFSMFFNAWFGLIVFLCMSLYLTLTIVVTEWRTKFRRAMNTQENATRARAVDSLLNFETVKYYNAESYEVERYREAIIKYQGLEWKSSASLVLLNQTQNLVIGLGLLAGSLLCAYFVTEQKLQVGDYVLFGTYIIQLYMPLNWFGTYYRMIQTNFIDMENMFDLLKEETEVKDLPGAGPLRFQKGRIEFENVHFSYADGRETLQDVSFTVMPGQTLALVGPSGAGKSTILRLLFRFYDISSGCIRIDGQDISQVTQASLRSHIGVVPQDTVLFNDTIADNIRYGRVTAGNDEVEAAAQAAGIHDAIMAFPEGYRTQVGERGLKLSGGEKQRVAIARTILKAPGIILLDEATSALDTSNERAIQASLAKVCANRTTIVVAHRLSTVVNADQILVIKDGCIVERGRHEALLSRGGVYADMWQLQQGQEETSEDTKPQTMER

Broadly, the inhibition is the change of the read-out against control, counted positive when it falls. On to `COc1ccc(OCc2cccc(C(=O)NN)c2)cc1`, for which the percent of DMSO control GFP in test [1] is 94.8% (inactive). Further, the GFP response vs DMSO in [2] was 97.4% (inactive); in test [4] it was 98.2% (inactive). The percent response of DMSO control in test [3] was 105% (inactive). For the same molecule, the GFP response, % of DMSO in test [5] was 86.3% (inactive). Further, the double positive events in test [6] is 59.7%. Besides, the vesicle binding response in test [6] was 167% (inactive). The inhibition was -8.62% (inactive) in [7], -3.59% (inactive) in test [11] and 3% (inactive) in test [15]. Further, in [8], the superoxide response (% of plate) was 98.7% (inactive). Besides, the aptamer binding inhibition in test [9] is 8% (inactive). For the same molecule, the response in [10] is 11.1% (inactive); in test [12], -1.43% (inactive). Also, the binding (% of control) in [13] is 103% (inactive). In test [14], the efflux inhibition (fraction of control) was -0.28 (inactive). For the same molecule, the differentiation response in [16] is -13.6% (inactive).
Take `O=C(O)/C=C/c1cnc[nH]1`: the percent of DMSO control GFP in test [1] is 104% (inactive). Besides, the figures for the GFP response vs DMSO in test [2] and in test [4] were 108% (inactive) and 101% (inactive), respectively. Also, the percent response of DMSO control in test [3] is 106% (inactive). The GFP response, % of DMSO in test [5] was 112% (inactive). Moreover, the double positive events in test [6] was determined as 59.9%. In test [6], the vesicle binding response is 93.5% (inactive). Also, the inhibition in [7] was 2.93% (inactive); in test [11], -0.6% (inactive); in [15], 10% (inactive). Further, the superoxide response (% of plate) in [8] was 98.6% (inactive). Moreover, the aptamer binding inhibition in test [9] was -2% (inactive). Moreover, the response was -4.55% (inactive) in test [10] and -0.43% (inactive) in [12]. Also, in test [13], the binding (% of control) is 103% (inactive). Further, in test [14], the efflux inhibition (fraction of control) is 0.755 (active). Also, the differentiation response in test [16] was -13.3% (inactive).
Take `COc1ccc(S(=O)(=O)NCc2ccco2)c2ccccc12`: the percent of DMSO control GFP in test [1] is 100% (inactive). In addition, the GFP response vs DMSO in [2] is 104% (inactive); in test [4], 114% (inactive). Besides, the percent response of DMSO control in test [3] was 88.2% (inactive). Further, the GFP response, % of DMSO in test [5] is 87% (inactive). In test [6], this molecule returned a double positive events of 62.3%. Further, the vesicle binding response in [6] is 175% (inactive). The inhibition in test [7] was 7.76% (inactive); in test [11] it was -4.99% (inactive); in test [15], 7% (inactive). Besides, the superoxide response (% of plate) in test [8] was 89.3% (inactive). Further, the aptamer binding inhibition in test [9] was 3% (inactive). For the same molecule, the response is -3.81% (inactive) in test [10] and 1.41% (inactive) in test [12]. In addition, in [13], the binding (% of control) is 96.3% (inactive). In addition, the efflux inhibition (fraction of control) in [14] was -0.13 (inactive). In addition, in test [16], the differentiation response was 2.4% (inactive).
In the case of `CS(=O)(=O)NCc1ccc(C(=O)NCc2ccccc2)cc1`, the percent of DMSO control GFP in test [1] was 98.4% (inactive). The values for the GFP response vs DMSO in test [2] and in test [4] were 107% (inactive) and 127% (inactive), respectively. In test [3], the percent response of DMSO control is 100% (inactive). For the same molecule, the GFP response, % of DMSO in [5] is 123% (inactive). For the same molecule, in [6], the double positive events came out at 55.6%. Besides, the vesicle binding response in [6] is 174% (inactive). Moreover, the inhibition is -19% (inactive) in [7], -12% (inactive) in test [11] and -5% (inactive) in [15]. Besides, the superoxide response (% of plate) in [8] was 105% (inactive). For the same molecule, in test [9], the aptamer binding inhibition is -8% (inactive). Moreover, the response in test [10] was -27.9% (inactive); in [12], 4.07% (inactive). Moreover, in test [13], the binding (% of control) was 98.7% (inactive). The efflux inhibition (fraction of control) in test [14] is -0.04 (inactive). In addition, the differentiation response in test [16] is -3.02% (inactive).
As to `COc1ccc(C(=O)NCc2cccnc2)cc1`, the percent of DMSO control GFP in test [1] was 103% (inactive). The GFP response vs DMSO in test [2] was 101% (inactive); in [4], 85.4% (inactive). Also, the percent response of DMSO control in test [3] was 98.6% (inactive). The GFP response, % of DMSO in [5] is 94.6% (inactive). The molecule also yielded a double positive events in [6] of 58.3%. In addition, the vesicle binding response in test [6] is 247% (inactive). The results for the inhibition in test [7], in test [11] and in test [15] were 11.9% (inactive), -8.5% (inactive) and 6% (inactive), respectively. The superoxide response (% of plate) in [8] was 105% (inactive). Besides, the aptamer binding inhibition in test [9] was 7% (inactive). Further, the response in test [10] is 3.58% (inactive); in [12], 1.75% (inactive). In addition, the binding (% of control) in test [13] was 101% (inactive). Further, the efflux inhibition (fraction of control) in test [14] is -0.13 (inactive). For the same molecule, the differentiation response in test [16] was -24.8% (inactive).
